# Test results: PubChem BioAssay (NCATS)
# Values joined by “and” are separate entries in the source; they are usually repeats but may differ in a detail not shown here. Identical values can stand only once. Records with an inconclusive call do not appear. A call without a number means that no potency is given here. A number with no mark means an inactive call. Active and inactive are the calls of the source. Calls come from the whole dose curve; as a rule, active = well fitted curve in the direction sought with a large enough effect; inconclusive = small, poorly fitted or top-dose-only effect, or another doubt; inactive = no such curve, though single readings can be large; an effect the other way counts as inactive or inconclusive.
# Columns and labels:
# [1] = Primary qHTS for inhibitors of nuclear receptor binding SET domain protein 2 (NSD2) in an isogenic RCH-ACV NSD2 p.E1099K mutant (9B) (AID 1645876); note: nearly all actives have a fitted effect of over 70% in size; note: potency is the fitted concentration of half-maximal effect
# [2] = Primary qHTS for inhibitors of nuclear receptor binding SET domain protein 2 (NSD2) in an RCH-ACV wild type WT cells (2C) (AID 1645877); note: nearly all actives have a fitted effect of over 70% in size; note: potency is the fitted concentration of half-maximal effect
# [3] = target: Glutathione peroxidase 1 (Homo sapiens) (UniProt P07203); experiment: Primary qHTS Assay for Inhibitors of Recombinant Selenoprotein Glutathione Peroxidase 1 (GPX1) (AID 1845191); note: nearly all actives have a fitted effect of over 65% in size
# Chain of Glutathione peroxidase 1 (Homo sapiens) (P07203 whole entry, looked up): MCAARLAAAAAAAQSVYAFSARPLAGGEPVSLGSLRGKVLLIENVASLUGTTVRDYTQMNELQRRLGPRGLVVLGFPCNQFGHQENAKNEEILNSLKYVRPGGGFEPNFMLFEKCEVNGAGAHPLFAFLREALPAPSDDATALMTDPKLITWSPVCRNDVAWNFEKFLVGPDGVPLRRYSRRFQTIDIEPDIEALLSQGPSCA
# How it was run: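 GR-coupled readout: NADPH consumption tracked by fluorescence, ex 340/em 450 nm, at t=0 and after 15 min at RT. Final mix 10 nM GPX1, 1 mM GSH, 0.5 mM CHP, 0.5 mM NADPH, 100 nM GR, 0.01% BSA, following 30 min enzyme–compound preincubation.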
structure (smiles),measurement,setting,value
Cn1c(=O)cc(N2CCCC(N)C2)n(Cc2cc(F)ccc2C#N)c1=O (stereo unspecified),Potency,[1],inactive
same,Potency,[2],inactive
same,Potency,[3],inactive
CO[C@H]1C[C@@H]2CC[C@@H](C)[C@@](O)(O2)C(=O)C(=O)N2CCCC[C@H]2C(=O)O[C@H]([C@H](C)C[C@@H]2CC[C@@H](OP(C)(C)=O)[C@H](OC)C2)CC(=O)[C@H](C)/C=C(\C)[C@@H](O)[C@@H](OC)C(=O)[C@H](C)C[C@H](C)/C=C/C=C/C=C/1C,Potency,[1],11.8 nM (active)
same,Potency,[2],46.8 nM (active)
same,Potency,[3],inactive
CC1OC(OC2C(CO)OC(OCC3OC(OC(=O)C45CCC(C)(C)CC4C4=CCC6C7(C)CCC(OC8OC(CO)C(O)C(OC9OC(CO)C(O)C(O)C9O)C8O)C(C)(C)C7CCC6(C)C4(C)CC5)C(O)C(O)C3O)C(O)C2O)C(O)C(O)C1OC1OC(CO)C(O)C(O)C1O (stereo unspecified),"activity change, negative = viability loss",[1],-0.174% [at 9.23 µM]
same,"activity change, negative = cell killing",[2],-10.4% [at 9.23 µM]
same,"activity, negative = inhibition",[3],-12.6% [at 9.52 µM]
CCNC(=O)C1OC(n2cnc3c(N)nc(NCCc4ccc(CCC(=O)O)cc4)nc32)C(O)C1O (stereo unspecified),Potency,[1],inactive
same,Potency,[2],inactive
same,Potency,[3],inactive
C/C=C(\C)C(=O)OCC1OC(OC2OC(COC(=O)/C(C)=C/C)C(OC3OC(CO)C(OC(=O)/C(C)=C/C)C(OC(=O)/C(C)=C/C)C3O)C(O)C2O)C(O)C(O)C1OC1OC(CO)C(OC(=O)/C(C)=C/C)C(OC(=O)/C(C)=C/C)C1O (stereo unspecified),"activity change, negative = viability loss",[1],-4.2% [at 9.23 µM]
same,"activity change, negative = cell killing",[2],-15.3% [at 9.23 µM]
same,Potency,[3],inactive
CC1(C)C=CN2C(=O)C3=CCCN3C(=O)[C@@H]2C[C@@]12Nc1ccccc1C2=O,Potency,[1],inactive
same,Potency,[2],inactive
same,Potency,[3],inactive
C[C@@H]1O[C@@H](O[C@H]2[C@@H]3C=CO[C@@H](O[C@@H]4O[C@H](CO)[C@@H](O)[C@H](O)[C@H]4O)[C@@H]3[C@@]3(CO)O[C@@H]23)[C@H](OC(=O)/C=C/c2ccc(O)c(O)c2)[C@H](O)[C@H]1O,Potency,[1],inactive
same,Potency,[2],inactive
same,Potency,[3],inactive
CC1(C)CC[C@]2(C(=O)O[C@@H]3O[C@H](CO)[C@@H](O)[C@H](O)[C@H]3O)CC[C@]3(C)C(=CCC4[C@@]5(C)CC[C@H](O[C@@H]6O[C@H](C(=O)O)[C@@H](O)[C@H](O[C@@H]7O[C@H](CO)[C@H](O)[C@H](O)[C@H]7O)[C@H]6O)C(C)(C)C5CC[C@]43C)C2C1 (stereo partly specified),"activity change, negative = viability loss",[1],-8.36% [at 9.23 µM]
same,"activity change, negative = cell killing",[2],-15.1% [at 9.23 µM]
same,Potency,[3],inactive
C[S+](CC[C@H](N)C(=O)[O-])C[C@H]1O[C@@H](n2cnc3c(N)ncnc32)[C@H](O)[C@@H]1O (stereo partly specified),Potency,[1],inactive
same,Potency,[2],inactive
same,Potency,[3],inactive
CC1(C)CCC2(C(=O)OC3OC(CO)C(O)C(O)C3O)CCC3(C)C(=CCC4C5(C)CCC(O)C(C)(C(=O)O)C5CCC43C)C2C1O (stereo unspecified),Potency,[1],inactive
same,Potency,[2],inactive
same,Potency,[3],inactive
CCC(=O)O[C@H]1C(C)(C)[C@H]([C@@H](O)C(=O)OC)[C@]2(C)C(=O)[C@@]1(O)[C@H]1O[C@]13C1CC(=O)O[C@@H](c4ccoc4)[C@]1(C)CCC32 (stereo partly specified),Potency,[1],inactive
same,Potency,[2],inactive
same,Potency,[3],inactive
C=C1C[C@]23C[C@H]1CC[C@H]2C1=C[C@H]2OC(=O)[C@@](C)([C@H]1[C@@H]3C(=O)O)[C@H]2O,Potency,[1],inactive
same,Potency,[2],inactive
same,Potency,[3],inactive
CC(C)=CC/C=C(\C)[C@H]1CC[C@]2(C)[C@@H]1[C@H](O)C[C@@H]1[C@@]3(C)CC[C@H](O)C(C)(C)[C@@H]3[C@@H](O[C@@H]3O[C@H](CO)[C@@H](O)[C@H](O)[C@H]3O)C[C@]12C,Potency,[1],inactive
same,Potency,[2],inactive
same,Potency,[3],inactive
COC(=O)c1ccnc(-c2cc(C(=O)NCCc3ccccc3)ccn2)c1,Potency,[1],inactive
same,Potency,[2],inactive
same,Potency,[3],inactive
C[C@@H]1C[C@@H]([C@@H](O)C(C)(C)O)O[C@H]2C[C@@]3(C)C(=C12)C[C@H](O)[C@H]1[C@@]2(C)CCC(=O)C(C)(C)C2CC[C@@]13C (stereo partly specified),Potency,[1],inactive
same,Potency,[2],inactive
same,Potency,[3],inactive
OC[C@H]1O[C@@H](O[C@H]2[C@H](OCc3ccccc3)O[C@H](CO[C@@H]3OC[C@@H](O)[C@H](O)[C@H]3O)[C@@H](O)[C@@H]2O)[C@H](O)[C@@H](O)[C@@H]1O,Potency,[1],inactive
same,Potency,[2],inactive
same,Potency,[3],inactive
CC1(C)CC[C@]2(CO[C@@H]3O[C@H](CO)[C@@H](O)[C@H](O)[C@H]3O)[C@@H](O)C[C@]3(C)C(=CCC4[C@@]5(C)CC[C@H](O[C@@H]6O[C@H](CO[C@@H]7O[C@H](CO[C@@H]8OC[C@@H](O)[C@H](O)[C@H]8O)[C@@H](O)[C@H](O)[C@H]7O)[C@@H](O)[C@H](O)[C@H]6O)C(C)(C)C5CC[C@]43C)[C@@H]2C1 (stereo partly specified),"activity change, negative = viability loss",[1],-11.3% [at 9.23 µM]
same,"activity change, negative = cell killing",[2],-16% [at 9.23 µM]
same,Potency,[3],inactive
CC1(C(=O)O)CCCC2(C)C3=CCC4CC3(CCC12)CC4CO (stereo unspecified),Potency,[1],inactive
same,Potency,[2],inactive
same,Potency,[3],inactive
C=C1C[C@]23C[C@H]1[C@@H](O)C[C@H]2[C@@]12C=C[C@H](O)[C@@](C)(C(=O)O1)[C@H]2[C@@H]3C(=O)O,Potency,[1],inactive
same,Potency,[2],inactive
same,Potency,[3],inactive
O=C1Nc2ccccc2C(O)(c2ccccc2)C1O (stereo unspecified),Potency,[1],inactive
same,Potency,[2],inactive
same,Potency,[3],inactive
CN(C)c1ccc2c(c1)OC(N)=C(C#N)C2c1cccc(C(F)(F)F)c1 (stereo unspecified),Potency,[1],817 nM (active)
same,Potency,[2],916 nM (active)
same,Potency,[3],inactive
CC(=O)OC[C@]12[C@H](OC(C)=O)C(=O)[C@@H]3[C@@H](OC(C)=O)[C@@]14O[C@@]3(C)COC(=O)c1cccnc1[C@@H](C)[C@H](C)C(=O)O[C@@H]([C@H](O)[C@@H]2OC(C)=O)[C@]4(C)O,Potency,[1],inactive
same,Potency,[2],inactive
same,Potency,[3],inactive
COc1cc(OC)c(/C=C/S(=O)(=O)Cc2ccc(OC)c(NCC(=O)O)c2)c(OC)c1,Potency,[1],57.8 nM (active) and 59 nM (active)
same,Potency,[2],51.5 nM (active) and 46.8 nM (active)
same,Potency,[3],inactive
COc1ccc(/C=C\C(=O)O)c(O[C@@H]2O[C@H](CO)[C@@H](O)[C@H](O)[C@H]2O)c1,Potency,[1],inactive
same,Potency,[2],inactive
same,Potency,[3],inactive
Cc1ccccc1C#Cc1ccc(CCC(=O)O)cc1,Potency,[1],inactive
same,Potency,[2],inactive
same,Potency,[3],inactive
C[C@@H]1O[C@@H](O[C@H]2[C@H](O[C@H]3[C@H](O)[C@@H](C(=O)O)O[C@@H](O[C@H]4CC[C@@]5(C)C(CC[C@]6(C)C5CC[C@]57OC[C@@]8(CCC(C)(C)CC85)[C@H](O)C[C@]76C)C4(C)C)[C@@H]3O[C@@H]3O[C@H](CO)[C@@H](O[C@@H]4OC[C@@H](O)[C@H](O)[C@H]4O)[C@H](O)[C@H]3O)O[C@H](CO)[C@H](O)[C@@H]2O)[C@H](O)[C@H](O)[C@H]1O (stereo partly specified),"activity change, negative = viability loss",[1],0.445% [at 9.23 µM]
same,"activity change, negative = cell killing",[2],-1.94% [at 9.23 µM]
same,outcome,[3],inactive [at 9.52 µM]
N#C[C@@H]1C[C@H](F)CN1C(=O)CNC1[C@H]2CN(C(=O)c3ccc(F)cc3)C[C@@H]12 (stereo partly specified),Potency,[1],inactive
same,Potency,[2],inactive
same,Potency,[3],inactive
C/C=C/C1=CC2=C(CO1)C(=O)C(C)(O)C(OC(=O)c1c(C)cc(OC)cc1O)C2 (stereo unspecified),Potency,[1],16000 nM (active)
same,Potency,[2],4500 nM (active)
same,Potency,[3],inactive
C[C@@H]1N[C@H]2N(C1=O)c1ccccc1[C@@]2(O)C[C@@H]1C(=O)N[C@@H](C)c2nc3ccccc3c(=O)n21,Potency,[1],inactive
same,Potency,[2],inactive
same,Potency,[3],inactive
OC[C@H]1O[C@@H](Oc2ccccc2)[C@H](O)[C@@H](O)[C@@H]1O,Potency,[1],inactive
same,Potency,[2],inactive
same,Potency,[3],inactive
Nc1ncnc2c1ncn2CCNCCCCCO,Potency,[1],inactive
same,Potency,[2],inactive
same,Potency,[3],inactive
CC[C@H](C)[C@H](NC(=O)[C@H]([C@@H](C)CC)N(C)C(C)=O)C(=O)N[C@H](C(=O)N[C@@H](CC(C)C)C(=O)[C@@]1(C)CO1)[C@@H](C)O,Potency,[1],12.9 nM (active)
same,Potency,[2],7.3 nM (active)
same,Potency,[3],inactive
C=CC(C)(O)CC[C@H]1C(=C)CCC2[C@](C)(C(=O)O)CCC[C@@]21C (stereo partly specified),Potency,[1],inactive
same,Potency,[2],inactive
same,Potency,[3],inactive
CC1OC(OC2C(OC3C(O[C@H]4CC[C@@]5(C)C(CC[C@]6(C)C5C(=O)C=C5C7CC(C)(C)CC(O)[C@]7(C)CC[C@]56C)C4(C)C)OC(C(=O)O)C(O)C3O)OCC(O)C2O)C(O)C(O)C1O (stereo partly specified),"activity change, negative = viability loss",[1],-6.05% [at 9.23 µM]
same,"activity change, negative = cell killing",[2],0.842% [at 9.23 µM]
same,Potency,[3],inactive
C[C@@H]1CC[C@]2(C(=O)O[C@@H]3O[C@H](CO)[C@@H](O)[C@H](O)[C@H]3O)CC[C@]3(C)C(=CCC4[C@@]5(C)C[C@@H](O)[C@H](O)[C@@](C)(C(=O)O[C@H]6[C@H](O)C[C@@]7(C)C(CC[C@]8(C)C7CC=C7[C@H]9[C@](C(=O)O[C@@H]%10O[C@H](CO)[C@@H](O)[C@H](O)[C@H]%10O)(CC[C@@H](C)[C@@]9(C)O)CC[C@]78C)[C@@]6(CO)C(=O)O)C5CC[C@]43C)[C@@H]2[C@]1(C)O (stereo partly specified),outcome,[1],inactive [at 9.23 µM]
same,"activity change, negative = cell killing",[2],0.118% [at 9.23 µM]
same,outcome,[3],inactive [at 9.52 µM]
C/C1=C\CC[C@]2(C)O[C@@H]2[C@H](O)[C@H](C(C)C)[C@H](OC(=O)/C=C/c2ccccc2)C1,Potency,[1],inactive
same,Potency,[2],inactive
same,Potency,[3],inactive
CC1(C)CC2C=C(C(=O)O)C3COC(=O)C(O)(CO)C23C1 (stereo unspecified),Potency,[1],inactive
same,Potency,[2],inactive
same,Potency,[3],inactive
CC1OC2OC(=O)C3(C)CC4=C(CO)C5=C(CC(=O)C4(C)C(C1=O)C23)C(C)(C)OC(=O)C5 (stereo unspecified),Potency,[1],inactive
same,Potency,[2],inactive
same,Potency,[3],inactive
COC(=O)C12C(=O)C(C)=C(O)C1(C)C(C)=CC1C3(CO)CCC(O)C(C)(C)C3CCC12C (stereo unspecified),Potency,[1],inactive
same,Potency,[2],inactive
same,Potency,[3],inactive
CC1COC2(OC3CC4C5CC(O[C@@H]6O[C@H](C)[C@@H](O[C@@H]7O[C@@H](C)[C@H](O)[C@@H](O)[C@H]7O)[C@H](O)[C@H]6O)C6CC(O)CCC6(C)C5CCC4(C)C3C2C)C(O)C1 (stereo partly specified),Potency,[1],inactive
same,Potency,[2],inactive
same,Potency,[3],inactive
CC1CCC2C(C(=O)O)=COC(O[C@@H]3O[C@H](CO)[C@@H](O)[C@H](O)[C@H]3O)C12 (stereo partly specified),Potency,[1],inactive
same,Potency,[2],inactive
same,Potency,[3],inactive
C[C@@H]1C(=O)O[C@H]2C[C@]34[C@H]5C[C@@H](C(C)(C)C)[C@]36[C@@H](OC(=O)[C@H]6O)O[C@]4(C(=O)O5)[C@]21O,Potency,[1],inactive
same,Potency,[2],inactive
same,Potency,[3],inactive
